Screening data as filed in PubChem.
PRC2 inh: blocks human EZH2/PRC2 H3K27 methylation. DELFIA TRF, 1 h. inhibition, % at 12.5 µM. 0.35% of 57,000 active. AID 651548. Q15910;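 active = mean inhibition of replicates at least 50% and every single replicate also reaching 50%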;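 also: dimethyl H3K27 on biotinylated H3 21-44 peptide detected by antibody; plate controls were median neutral control wells for no effect and median positive control wells for full effect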
Target sequence (Q15910 whole entry, looked up): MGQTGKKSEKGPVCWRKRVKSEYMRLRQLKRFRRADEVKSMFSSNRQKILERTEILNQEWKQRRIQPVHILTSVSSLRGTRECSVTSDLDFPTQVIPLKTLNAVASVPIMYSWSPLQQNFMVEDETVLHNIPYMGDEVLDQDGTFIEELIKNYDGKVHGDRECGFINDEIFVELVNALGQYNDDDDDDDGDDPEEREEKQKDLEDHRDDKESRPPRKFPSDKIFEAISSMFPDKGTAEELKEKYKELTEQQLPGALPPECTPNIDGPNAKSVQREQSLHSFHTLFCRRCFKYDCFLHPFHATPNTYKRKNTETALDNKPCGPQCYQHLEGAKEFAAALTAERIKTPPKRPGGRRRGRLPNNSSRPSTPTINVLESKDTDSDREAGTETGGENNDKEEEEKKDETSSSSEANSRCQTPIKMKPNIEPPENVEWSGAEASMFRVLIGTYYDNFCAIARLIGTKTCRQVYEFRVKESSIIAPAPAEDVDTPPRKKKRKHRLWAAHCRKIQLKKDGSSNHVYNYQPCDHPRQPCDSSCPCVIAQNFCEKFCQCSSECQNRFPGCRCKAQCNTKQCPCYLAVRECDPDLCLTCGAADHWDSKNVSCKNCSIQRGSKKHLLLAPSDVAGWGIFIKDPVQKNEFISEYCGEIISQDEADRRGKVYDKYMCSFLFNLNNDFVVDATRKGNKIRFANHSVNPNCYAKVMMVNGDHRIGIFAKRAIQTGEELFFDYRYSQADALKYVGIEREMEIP
Starred values were filed as active, the others as inactive. Shown is part of a subset that was picked to be rich in hits.

SMILES	PRC2 inh
COc1cccc2cc(-c3nnc(SCC(=O)N4c5ccccc5Sc5ccccc54)n3C)oc12	5
CO[C@@H](CN(C)S(=O)(=O)c1ccc(C)cc1)[C@@H](C)CN(Cc1ccccc1Cl)[C@@H](C)CO	38
COC(=O)c1ccccc1NC(=O)c1ccc(NC(=O)C(C)Oc2ccccc2)cc1 (configuration not stated)	4
COc1ccc(-c2coc3c(OC)c(O)ccc3c2=O)cc1	1
O=C(CCCCCC(=O)N/N=C/c1ccc([N+](=O)[O-])s1)NO	9
C[C@@H]1CN([C@H](C)CO)S(=O)(=O)c2ccc(/C=C/c3ccccc3)cc2O[C@H]1CN(C)Cc1ccccc1	10
Cc1sc(NC(=O)c2cc(-c3cccnc3)nc3ccccc23)c(C(=O)NC2CCCCC2)c1C	-7
CO[C@H]1O[C@H](CO)[C@@H](OC(=O)Nc2ccc3c(c2)OCO3)[C@H](OC(=O)Nc2ccccc2)[C@@H]1OC(=O)Nc1ccccc1	-18
C/C=C/[C@H](CC(=O)N(CCO)Cc1ccccc1)[Si](C)(C)c1ccc(OC)cc1	58*
O=C(NO)c1cccc(C(=O)N/N=C/c2ccc(F)cc2)c1	1
CC1(C)CC[C@]2(C(=O)O)CC[C@]3(C)C(=CCC4[C@@]5(C)CC[C@H](O[C@@H]6OC[C@H](O)[C@H](O)[C@H]6O)[C@@](C)(CO)C5CC[C@]43C)C2C1 (some centres not stated)	-12
CCOC(=O)c1c(-c2ccc(Cl)cc2)csc1NC(=O)C1CCCCC1C(=O)O (configuration not stated)	58*
Cc1nonc1OCCNc1cc(N2CCCC2)ccc1[N+](=O)[O-]	17
O=C(CC1NCCNC1=O)Nc1cccc(Cl)c1Cl (configuration not stated)	-6
O=C(OCC1OC(Oc2ccc(O)cc2COC(=O)C2(O)C(O)CCC2(O)C(=O)O)C(O)C(O)C1O)c1ccccc1 (configuration not stated)	28
C[C@H]1[C@H](C)CC[C@]2(C(=O)O)CC[C@]3(C(=O)O)C(=CCC4[C@@]5(C)CC[C@H](O[C@@H]6O[C@@H](C)[C@H](O)[C@@H](O)[C@H]6O)C(C)(C)C5CC[C@]43C)[C@H]12 (some centres not stated)	19
O=c1c(O)c(-c2ccc(O)c(O)c2)oc2cc(O)cc(O)c12	62*
O=C(OCc1nc2ccccc2s1)c1ccc([N+](=O)[O-])cc1	6
C[C@@H]1O[C@@H](O[C@@H]2[C@@H](O)[C@H](Oc3c(-c4ccc(O)cc4)oc4cc(O)cc(O)c4c3=O)O[C@H](CO)[C@H]2O)[C@H](O)[C@H](O)[C@H]1O	59*
Cc1ccc(CCN=c2c([N+](=O)[O-])nn(-c3ccc4c(c3)OCCO4)n2O)cc1	-6
C[C@@H]1CN([C@@H](C)CO)C(=O)c2cc(NS(=O)(=O)c3cccs3)ccc2O[C@H]1CN(C)Cc1ccc(-c2ccccc2)cc1	60*
CCOc1ccc(NC(=O)c2c(NC(=O)CN(C)C)sc3c2CCC3)cc1	5
CCCC#Cc1cnc2c(c1)C(=O)N([C@@H](C)CO)C[C@@H](C)[C@H](CN(C)C(=O)CN1CCOCC1)O2	6
Cn1c(SCC(=O)Nc2ccc(Oc3ccccc3)cc2)nnc1-c1ccccn1	23
Cc1cc(=O)c2c(O)c3c(O)cc(O)c4c5c(O)cc(O)c6c(O)c7c(=O)cc(C)c8c1c2c(c34)c(c65)c78	64*
SMILES	PRC2 inh
O=C(COc1ccc2ccccc2c1Br)Nc1ccccc1C(=O)NC1CCCCC1	12
O=c1c(O[C@@H]2O[C@H](CO)[C@@H](O)[C@H](O)[C@H]2O)c(-c2ccc(O)c(O)c2)oc2cc(O)cc(O)c12	58*
O=C(O)CCCCCCC(=O)N/N=C/c1ccc[nH]1	6
Cc1ccccc1-c1nc(SCC(=O)Nc2sc3c(c2C#N)CCCC3)n[nH]1	55*
CCOc1ccc2nc(NS(=O)(=O)c3ccc(C)c([N+](=O)[O-])c3)sc2c1	51*
CCC(C)Nc1nc(OC)nc(Oc2ccc(=O)[nH]n2)n1 (configuration not stated)	-5
CC1OC(Oc2cc(O)c3c(=O)c(OC4OC(CO)C(O)C(O)C4OC4OC(C)C(O)C(O)C4O)c(-c4ccc(O)cc4)oc3c2)C(O)C(O)C1O (configuration not stated)	-12
C/C=C/[C@H](CCn1cc(CCO)nn1)[Si](C)(C)c1ccc(OC)cc1	27
COC(=O)c1ccc(C2C(C(=O)c3ccco3)C(=O)C(=O)N2Cc2ccco2)cc1 (configuration not stated)	-7
COC(=O)c1ccc(Cl)c(NC(=O)CN(c2cccc(Cl)c2)S(C)(=O)=O)c1	-10
CS(=O)(=O)N(CC(=O)Nc1cccc(Cl)c1)c1ccc(Br)cc1	3
Cc1ccc(S(=O)(=O)c2nc(-c3ccccc3Cl)oc2NCC2CCCO2)cc1 (configuration not stated)	23
C[C@H]1CN([C@@H](C)CO)C(=O)c2cc(NS(=O)(=O)c3cccs3)ccc2O[C@@H]1CN(C)Cc1ccc(-c2ccccc2)cc1	72*
O=C(CC(Sc1ccc(Cl)cc1)c1ccc(Cl)cc1)C1CC1 (configuration not stated)	53*
OC[C@H]1O[C@@H](OC(CCCCc2ccc(O)cc2)CCc2ccc(O)cc2)[C@H](O)[C@@H](O)[C@@H]1O (some centres not stated)	73*
CS(=O)(=O)N(CC(=O)Nc1cc(Cl)ccc1Oc1ccccc1)c1cc(Cl)ccc1Cl	1
